Screening data: PubChem, The Scripps Research Institute Molecular Screening Center
Compounds with a hit are over-represented: about 3.5% of the library has one in this group of screens.
FBW7 activator – human FBW7 E3 ligase activation, primary screen | AlphaScreen FBW7–phospho-cyclin E peptide binding, activator screen | normalized activity (activation), % at 26.1 µM | actives 0.13% (n = 650,000) | AID 1259310; in the data active means normalized activity above about 1.9%;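 further: purified mutant Fbw7 with reduced substrate affinity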
TEAD-YAP block – TEAD-YAP interaction inhibition | inhibition, % at 9.12 µM | HEK-TIYL cells, TEAD-Gal4/YAP UAS-luciferase luminescence | actives 1.4% (n = 640,000); in the data active means inhibition above about 32%;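 further: 0% = median of test compound wells and 100% = reference inhibitor wells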
GPR151 activ – activates the human receptor GPR151. AID 1508602. PathHunter beta-arrestin GPR151 cells, luminescence. actives 1% (n = 650,000). activation, % at 11.2 µM. Q8TDV0; in the data active means activation above about 4.9%;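 further: 0% = median of compound wells and 100% = cells with positive control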
MITF inh – human MITF inhibition, primary screen; AID 1259374; O75030; AlphaScreen MITF homodimerization, bead proximity signal; actives 0.91% (n = 650,000); inhibition, % at 2.6 µM; in the data active means inhibition above about 50%;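 further: 0% = vehicle wells with protein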
The depositor's hits bear a star.

`c1ccc(Nc2nc(Nc3ccc4ncccc4c3)nc3c2ncn3-c2ccsc2)cc1` gave FBW7 activator 0, TEAD-YAP block 57*, GPR151 activ 3 and MITF inh 10.
`Cc1cc(Nc2ccccc2)nc(-c2c(C)noc2C)n1` gave FBW7 activator 0, TEAD-YAP block -3, GPR151 activ 0 and MITF inh 0.
For COc1ccc(CN(CCCN(C)C)CCCN(C)C)c(OC)c1 the results were FBW7 activator 0, TEAD-YAP block 0, GPR151 activ 1 and MITF inh 48.
For COc1ccc(N2C(=O)/C(=C\c3cccc(OC)c3OC)C(=O)NC2=S)cc1 the results were FBW7 activator 0, TEAD-YAP block -3, GPR151 activ 2 and MITF inh 6.
Screening COc1cc(NS(=O)(=O)c2ccc(OC)c(OC)c2)c(OC)cc1Cl returned FBW7 activator 0, TEAD-YAP block 48*, GPR151 activ 2 and MITF inh 9.
`Cc1cc(NC(=O)C2CCCCC2)cc2[nH]c(-c3ccc(NC(=O)C4CCCCC4)cc3)nc12` gave FBW7 activator 0, TEAD-YAP block -40, GPR151 activ 1 and MITF inh -13.
Fc1ccc(CSc2nnnn2-c2ccc3c(c2)OCO3)c(Cl)c1 was read as FBW7 activator 0, TEAD-YAP block 51*, GPR151 activ 0 and MITF inh 2.
Screening Cc1cccc(OCC(=O)Nc2cc(-c3nc4ncccc4o3)ccc2Cl)c1 returned FBW7 activator 0, TEAD-YAP block -3, GPR151 activ 1 and MITF inh 10.
For Cn1c(C(=O)Nc2ccc(Cl)cc2)cc2c(=O)n(C)c3ccccc3c21 the results were FBW7 activator 0, TEAD-YAP block -8, GPR151 activ 1 and MITF inh -1.
`Fc1ccccc1Nc1nc(NCc2ccccc2)c2ccccc2n1` gave FBW7 activator 0, TEAD-YAP block 47*, GPR151 activ 3 and MITF inh -26.
`O=C1CCCN1CCn1cnc2c(NCCO)nc(N3CCN(c4ccccn4)CC3)nc21` gave FBW7 activator 0, TEAD-YAP block -1, GPR151 activ 2 and MITF inh 17.
Screening Fc1ccc(-c2cc(NCCCn3ccnc3)nc(-c3ccncc3)n2)cc1 returned FBW7 activator 0, TEAD-YAP block -4, GPR151 activ 1 and MITF inh 43.
For CSc1ccc(/C=C2/N=C(c3cccc(Cl)c3Cl)OC2=O)cc1 the results were FBW7 activator 0, TEAD-YAP block -6, GPR151 activ 0 and MITF inh 0.
COc1ccc(O)c(C2=Nc3ccccc3N=C(c3ccc(C(C)(C)C)cc3)C2)c1 was read as FBW7 activator 0, TEAD-YAP block 56*, GPR151 activ 2 and MITF inh 7.
For COc1ccc(/C=C/C(=O)Nc2nc(-c3ccc(F)cc3)cs2)cc1OC the results were FBW7 activator 0, TEAD-YAP block 57*, GPR151 activ 2 and MITF inh 1.
Screening CCCc1ccc(Oc2c(C(F)(F)F)oc3cc(O)ccc3c2=O)cc1 returned FBW7 activator 1, TEAD-YAP block 65*, GPR151 activ -1 and MITF inh 9.
For CCN(CC)c1cc(-c2ccccc2)nc(-c2ccccn2)n1 the results were FBW7 activator 0, TEAD-YAP block 47*, GPR151 activ 3 and MITF inh -8.
Screening O=C1COc2ccc(C(=O)COC(=O)c3cc(O)c(O)c(O)c3)cc2N1 returned FBW7 activator 0, TEAD-YAP block 2, GPR151 activ 2 and MITF inh 82*.
